Molecules are shown by their SMILES. Calls of active or inactive are those of the source. Rule for the calls: active = hit-call score of the fitted dose curve at least 0.9, where 1 is the maximum; inactive = score below 0.9.

This assay in a line: BSK_SAg_Proliferation: Cell Proliferation Assessment in the BioMAP Diversity Plus: SAg Assay (AID 2283095). Particulars: primary human HUVEC with PBMC. As for the experimental part:
BSK_SAg is a cell-based, multiplexed-readout assay that uses umbilical vein endothelium and peripheral blood mononuclear cells, a human vascular primary cell co-culture, with measurements taken at 24 hours after chemical dosing in a 96-well plate.BSK_SAg_Proliferation is an assay component in the BSK_SAg assay. It measures protein content, a form of viability reporter, as detected with absorbance signals by Sulforhodamine staining technology. Data from the assay component BSK_SAg_Proliferation was analyzed into 1 assay endpoint. This assay endpoint, BSK_SAg_Proliferation, was analyzed with bidirectional fitting relative to DMSO as the negative control and baseline of activity. Using a type of viability reporter, measures of total protein for gain or loss-of-signal activity can be used to understand the viability at the cellular-level. Furthermore, this assay endpoint can be referred to as a secondary readout, because this assay has produced multiple assay endpoints where this one serves a viability function. To generalize the intended target to other relatable targets, this assay endpoint is annotated to the cell cycle intended target family, where the subfamily is proliferation.
The levels of cell surface (or secreted, indicated by the prefix "s") biomarker endpoints were measured by ELISA. Overt cytotoxicity to cells in confluent adherent cultures (all systems other than the BT system) was assessed by measuring total protein levels using sulforhodamine B (SRB) staining in parallel cultures at the time of biomarker measurements, indicated as SRB endpoints. For proliferation assays for adherent cell types, individual cell types are cultured at sub-confluence and relative cell numbers quantified by SRB staining at time points optimized for each system (48 h: 3C and CASM3C systems; 72 h: BT and HDF3CGF systems; 96 h: SAg system). SRB was performed by staining cells with 0.1% SRB after fixation with 10% TCA and reading wells at 560 nm.Viability and proliferation of PBMC (T cells) was quantified by Alamar Blue reduction for the SAg and BT systems. For PBMC viability (referred to as PBMC Cytotoxicity within the assay endpoint names), cells were plated (75,000/well in a 96-well plate) and then chemical samples added for 1 h before addition of activators, SEB and TSST-1 (20 ng/mL final concentration each). Cells were incubated for 90 h. Then, Alamar Blue (20 uL/well) (Invitrogen, Cat DAL1100) was added for 6 h, and the plates were read with a fluorescence microplate reader at 546/580 nm (excitation/emission). For PBMC proliferation, cells were plated and activated as above but incubated for only 16 h prior to addition of Alamar Blue. Plates were read after 6 h.
Regarding `CC[C@@H]1C[C@H](N(Cc2cc(C(F)(F)F)cc(C(F)(F)F)c2)C(C)=O)c2cc(C(F)(F)F)ccc2N1C(=O)OC(C)C`, the outcome was inactive. Broadly, the AC50 is the concentration at which the activity in the assay is half-maximal. Take `O=c1c(-c2ccc(O)cc2)coc2cc(O)cc(O)c12`: the AC50 was 15.6 µM (active). In the case of `CCCCCCCCCCCO`, the AC50 was 33.6 µM (active). As to `CCCCCCCCOC(=O)c1cc(O)c(O)c(O)c1`, the AC50 was 5.52 µM (active). Still for that read-out and setting: the value for `O=C=NCCCCCCN=C=O` was 15.8 µM (active). Regarding `O=C1c2ccccc2C(=O)N1CCc1noc(-c2ccc(CN3CCCCCC3)s2)n1`, the result was inactive. Regarding `CC(C)(c1cc(Br)c(O)c(Br)c1)c1cc(Br)c(O)c(Br)c1`, the AC50 is 25.4 µM (active).

On to `O=C1O[C@H]([C@@H](O)CO)C(O)=C1O`, for which the result was inactive.

For `CCCCOC(=O)c1ccc(O)cc1`, the result was inactive. As for `Cc1oc2c(NC(=O)c3c(Cl)cccc3Cl)cccc2c1C(C)(C)O`, the AC50 is 20.6 µM (active). Turning to `O=C(O)c1ccccc1-n1cc(C(=O)O)c(=O)c2cc(Nc3c(F)cc(F)cc3Cl)c(Cl)cc21`, the result was inactive. Still for that read-out and setting: as for `C[C@]12CC[C@@H]3c4ccc(O)cc4CC[C@H]3[C@@H]1CCC2=O`, the entry is “inactive”. For the molecule `Clc1ccccc1C(c1ccccc1)(c1ccccc1)n1ccnc1`, the AC50 is 9.32 µM (active). Take `OC12N=C(c3ccccc3)SC1Cc1cc(Cl)ccc12` (stereo not given): the AC50 is 25.4 µM (active). As for `c1ccc(C[n+]2cccc3ccccc32)cc1`, the result was inactive. With `CN(C)c1ccc(C(=C2C=CC(=[N+](C)C)C=C2)c2ccc(N(C)C)cc2)cc1`, the AC50 was 0.693 µM (active).

In the case of `O=c1ccc2ccccc2o1`, the result was inactive. On to `NC(=O)c1nc(-c2cccc(-c3cc(F)ccc3OCC(F)(F)C(F)(F)F)c2)n[nH]1`, for which the half-maximal activity concentration (AC50) is 26.2 µM (active).

In the case of `CCN(Cc1cccnc1)C(=O)c1cccc(Cl)c1[C@]1(C)C(=O)N(Cc2ccc(OC)cc2OC)c2ccc(Cl)cc21`, the AC50 was 7.09 µM (active).

For the molecule `O=C(O)Cc1cc(I)c(Oc2ccc(O)c(I)c2)c(I)c1`, the AC50 was 11.8 µM (active).

For `CC(C)(C)c1cc(/C=C2\SC(N)=NC2=O)cc(C(C)(C)C)c1O`, the AC50 is 7.44 µM (active). As to `COc1cc(C(=O)NC2CCN(C)CC2)ccc1Nc1ncc2c(n1)N(C1CCCC1)CC(F)(F)C(=O)N2C`, the AC50 is 5.59 µM (active). Regarding `CC1(C)NC(=O)N(c2ccc([N+](=O)[O-])c(C(F)(F)F)c2)C1=O`, the result was inactive. Regarding `CCCCCc1ccc(N)cc1`, the result was inactive.

Consider `O=C(OCCCCCCOC(=O)c1ccccc1)c1ccccc1`, for which the outcome was inactive.

For the molecule `CC(=O)N1CCN(c2ccc(OC[C@H]3CO[C@](Cn4ccnc4)(c4ccc(Cl)cc4Cl)O3)cc2)CC1`, the AC50 is 22.8 µM (active).

With `Cc1cc2c(cc1C(F)(F)F)N(C(=O)Nc1ccc(Oc3cccnc3C)nc1)CC2`, the outcome was inactive. On to `NCc1cccc(C2CCN(C(=O)c3ccc(C#Cc4ccccc4F)o3)CC2)c1`, for which the AC50 is 7.97 µM (active). Consider `CCCCOC(=O)CC(CC(=O)OCCCC)(OC(C)=O)C(=O)OCCCC`, for which the result was inactive. In the case of `Clc1cc(Cl)c2c(c1)N=C1CCCCCN1C2`, the result was inactive. For `Cc1ccc(C(C)C)cc1`, the result was inactive. On the same count and under the same terms, as for `CCCCCCCCN(C)CCCCCCCC`, the entry is “inactive”. Still for that read-out and setting: the value for `CCCCCCCCCC(=O)O` was “inactive”. Same read-out and setting: the value for `Oc1ccc2ccccc2c1` was “inactive”.

Take `CCCCCCCCCCCC[N+](C)(C)C`: the AC50 was 6.09 µM (active). Take `COc1cccc([C@H](O)C2CCN(CCc3ccc(F)cc3)CC2)c1OC`: the result was inactive. Still for that read-out and setting: the value for `CCO[Si](CCCNC(N)=O)(OCC)OCC` was “inactive”; that for `O=C(O)Cn1c(=O)n(Cc2ccc(Br)cc2F)c(=O)c2ccc(Cl)cc21` was “inactive”; that for `CC(C)(O)c1ccc(CNC(=O)c2cccnc2Oc2ccc3nonc3c2)cc1` was “inactive”. Same read-out and setting: as for `O=C1CCC(C2CCCCC2)CC1`, the entry is “inactive”.
